Experimental data: PubChem BioAssay AID1159580 (chemical genetic matrix, 2015)
In all, about 5,500 compounds went through this assay and about 2,000 (36%) were called active. Not shown: some 18% with an inconclusive outcome. No stated cut-off is given here; in the data, active means normalized growth mostly below about 0.91 (no sharp cut-off); inconclusive means no clear call, values can overlap the other calls; inactive means mostly above about 0.92. The list shows a part of the results.

Assay: chemical genetic growth profiling, strain panel (AID 1159580);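 further: tested at 20 µM; growth read once vehicle control cultures reached saturation at 30 °C; 1 = growth at the plate median or of vehicle wells; lower values mean less growth of the strain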
Settings: growth OD

Measured: normalized growth

C[N+](C)(C)CCOP(=O)([O-])OP(=O)(O)OC[C@H]1OC(n2ccc(N)nc2=O)[C@H](O)[C@@H]1O (some centres not stated)
inactive: S. cerevisiae deletion strains, locus YJR075W, strain HOC1, active compounds read low 0.975 | S. cerevisiae deletion strains, locus YKL009W, strain mrt4, active compounds read low 1.03 | S. cerevisiae deletion strains, locus YKL068W, active compounds read low 0.991 | S. cerevisiae deletion strains, locus YKL085W, strain MDH1 (second series), active compounds read low 1.02 | S. cerevisiae deletion strains, locus YKL085W, strain MDH1, active compounds read low 1.02 | S. cerevisiae deletion strains, locus YKL160W, strain elf1, active compounds read low 0.984 | S. cerevisiae deletion strains, locus YKL190W, strain CNB1, active compounds read low 0.999 | S. cerevisiae deletion strains, locus YKR001C, strain vps1, active compounds read low 1.01 | S. cerevisiae deletion strains, locus YKR026C, strain gcn3, active compounds read low 0.979 | S. cerevisiae deletion strains, locus YKR091W, strain srl3, active compounds read low 0.982 | S. cerevisiae deletion strains, locus YLL001W, strain dnm1, active compounds read low 0.963 | S. cerevisiae deletion strains, locus YLL026W, active compounds read low 0.985 | S. cerevisiae deletion strains, locus YLL041C, strain sdh2, active compounds read low 0.98 | S. cerevisiae deletion strains, locus YLR027C, strain aat2, active compounds read low 0.987 | S. cerevisiae deletion strains, locus YLR039C, strain RIC1, active compounds read low 1.03 | S. cerevisiae deletion strains, locus YLR058C, strain SHM2, active compounds read low 1 | S. cerevisiae deletion strains, locus YLR102C, strain apc9, active compounds read low 1.01 | S. cerevisiae deletion strains, locus YLR113W, strain HOG1, active compounds read low 0.978 | S. cerevisiae deletion strains, locus YLR221C, strain rsa3, active compounds read low 1.01 | S. cerevisiae deletion strains, locus YLR258W, strain gsy2, active compounds read low 0.999 | S. cerevisiae deletion strains, locus YLR262C, strain YPT6 (second series), active compounds read low 0.98 | S. cerevisiae deletion strains, locus YLR262C, strain YPT6, active compounds read low 0.993 | S. cerevisiae deletion strains, locus YLR268W, strain sec22, active compounds read low 0.974 | S. cerevisiae deletion strains, locus YLR320W, strain mms22, active compounds read low 1.01 | S. cerevisiae deletion strains, locus YLR330W, strain CHS5, active compounds read low 1 | S. cerevisiae deletion strains, locus YLR342W, strain FKS1 (second series), active compounds read low 1.05 | S. cerevisiae deletion strains, locus YLR342W, strain FKS1, active compounds read low 0.974 | S. cerevisiae deletion strains, locus YLR357W, strain rsc2, active compounds read low 0.994 | S. cerevisiae deletion strains, locus YLR370C, strain arc18, active compounds read low 0.981 | S. cerevisiae deletion strains, locus YLR371W, strain rom2, active compounds read low 1.01 | S. cerevisiae deletion strains, locus YLR384C, strain iki3, active compounds read low 0.981 | S. cerevisiae deletion strains, locus YLR418C, strain cdc73, active compounds read low 0.963 | S. cerevisiae deletion strains, locus YML016C, strain PPZ1, active compounds read low 1 | S. cerevisiae deletion strains, locus YML032C, strain rad52, active compounds read low 1.02 | S. cerevisiae deletion strains, locus YML120C, strain ndi1, active compounds read low 0.999 | S. cerevisiae deletion strains, locus YML124C, strain tub3, active compounds read low 1.01 | S. cerevisiae deletion strains, locus YMR058W, strain fet3, active compounds read low 0.978 | S. cerevisiae deletion strains, locus YMR078C, strain ctf18, active compounds read low 1 | S. cerevisiae deletion strains, locus YMR125W, strain sto1, active compounds read low 0.994 | S. cerevisiae deletion strains, locus YMR129W, active compounds read low 0.981 | S. cerevisiae deletion strains, locus YMR205C, strain PFK2, active compounds read low 0.99 | S. cerevisiae deletion strains, locus YMR223W, strain ubp8, active compounds read low 1.02 | S. cerevisiae deletion strains, locus YMR231W, strain pep5, active compounds read low 0.989 | S. cerevisiae deletion strains, locus YMR263W, strain SAP30, active compounds read low 0.983 | S. cerevisiae deletion strains, locus YMR307W, strain GAS1, active compounds read low 1.04 | S. cerevisiae deletion strains, locus YNL067W, strain RPL9B, active compounds read low 0.969 | S. cerevisiae deletion strains, locus YNL071W, strain lat1, active compounds read low 0.991 | S. cerevisiae deletion strains, locus YNL128W, strain TEP1, active compounds read low 0.943 | S. cerevisiae deletion strains, locus YNL153C, strain GIM3, active compounds read low 0.985 | S. cerevisiae deletion strains, locus YNL183C, strain NPR1, active compounds read low 0.964 | S. cerevisiae deletion strains, locus YNL209W, strain ssb2, active compounds read low 1 | S. cerevisiae deletion strains, locus YNL233W, strain BNI4, active compounds read low 0.994 | S. cerevisiae deletion strains, locus YNL248C, strain rpa49, active compounds read low 1 | S. cerevisiae deletion strains, locus YNL250W, strain rad50, active compounds read low 1 | S. cerevisiae deletion strains, locus YNL271C, strain bni1, active compounds read low 0.995 | S. cerevisiae deletion strains, locus YNL298W, strain CLA4, active compounds read low 1 | S. cerevisiae deletion strains, locus YNL307C, strain MCK1, active compounds read low 1.02 | S. cerevisiae deletion strains, locus YNL322C, strain KRE1 (second series), active compounds read low 0.975 | S. cerevisiae deletion strains, locus YNL322C, strain KRE1, active compounds read low 0.998 | S. cerevisiae deletion strains, locus YNR049C, strain mso1, active compounds read low 0.972 | S. cerevisiae deletion strains, locus YNR052C, strain pop2, active compounds read low 1.02 | S. cerevisiae deletion strains, locus YOL006C, strain TOP1, active compounds read low 1.04 | S. cerevisiae deletion strains, locus YOL012C, strain htz1 0.746 | S. cerevisiae deletion strains, locus YOL147C, strain pex11, active compounds read low 1 | S. cerevisiae deletion strains, locus YOR001W, strain rrp6, active compounds read low 0.988 | S. cerevisiae deletion strains, locus YOR061W, strain CKA2, active compounds read low 1 | S. cerevisiae deletion strains, locus YOR069W, strain VPS5, active compounds read low 1 | S. cerevisiae deletion strains, locus YOR070C, strain gyp1, active compounds read low 0.998 | S. cerevisiae deletion strains, locus YOR080W, strain dia2, active compounds read low 0.985 | S. cerevisiae deletion strains, locus YOR083W, strain WHI5, active compounds read low 0.989 | S. cerevisiae deletion strains, locus YOR106W, strain vam3, active compounds read low 0.982 | S. cerevisiae deletion strains, locus YOR136W, strain idh2, active compounds read low 1 | S. cerevisiae deletion strains, locus YOR144C, strain elg1, active compounds read low 1 | S. cerevisiae deletion strains, locus YOR184W, strain ser1, active compounds read low 1.03 | S. cerevisiae deletion strains, locus YOR231W, strain MKK1, active compounds read low 1 | S. cerevisiae deletion strains, locus YOR265W, strain rbl2, active compounds read low 0.985 | S. cerevisiae deletion strains, locus YOR270C, strain vph1, active compounds read low 0.98 | S. cerevisiae deletion strains, locus YOR290C, strain snf2, active compounds read low 1.01 | S. cerevisiae deletion strains, locus YOR316C, strain cot1, active compounds read low 1.01 | S. cerevisiae deletion strains, locus YPL051W, strain arl3, active compounds read low 0.999 | S. cerevisiae deletion strains, locus YPL055C, strain LGE1, active compounds read low 0.937 | S. cerevisiae deletion strains, locus YPL078C, strain atp4, active compounds read low 0.976 | S. cerevisiae deletion strains, locus YPL106C, strain sse1, active compounds read low 0.993 | S. cerevisiae deletion strains, locus YPL240C, strain hsp82, active compounds read low 0.993 | S. cerevisiae deletion strains, locus YPL241C, strain CIN2, active compounds read low 0.992 | S. cerevisiae deletion strains, locus YPL256C, strain CLN2, active compounds read low 0.982 | S. cerevisiae deletion strains, locus YPR119W, strain clb2, active compounds read low 0.993 | S. cerevisiae deletion strains, locus YPR141C, strain kar3, active compounds read low 0.993 | S. cerevisiae deletion strains, locus YPR163C, strain tif3, active compounds read low 1.01 | S. cerevisiae deletion strains, locus YPR167C, strain met16, active compounds read low 0.992 | S. cerevisiae deletion strains, strain wtn01, active compounds read low 0.987 | S. cerevisiae strains, strain wild type, active compounds read low 0.972
